Data reported in PubChem BioAssay AID1159580 (chemical genetic matrix, 2015).
Hit rate of the full screen: of about 5,500 compounds, about 2,000 (36%) were called active. Roughly 18% stayed inconclusive and do not appear here. Cut-off read from the data, not from the text of the source: active = normalized growth mostly below about 0.91 (no sharp cut-off); inconclusive = no clear call, values can overlap the other calls; inactive = mostly above about 0.92. The list shows a part of the results.

Experiment: chemical genetic growth profiling, strain panel (AID 1159580);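 note: tested at 20 µM; growth read once vehicle control cultures reached saturation at 30 °C; 1 = growth at the plate median or of vehicle wells; lower values mean less growth of the strain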
Details: growth OD
[1] = S. cerevisiae deletion strains, locus YBR021W, strain FUR4, active compounds read low
[2] = S. cerevisiae deletion strains, locus YBR229C, strain ROT2, active compounds read low
[3] = S. cerevisiae deletion strains, locus YCL029C, strain bik1, active compounds read low
[4] = S. cerevisiae deletion strains, locus YDL035C, strain GPR1, active compounds read low
[5] = S. cerevisiae deletion strains, locus YDL074C, strain BRE1, active compounds read low
[6] = S. cerevisiae deletion strains, locus YDL101C, strain DUN1, active compounds read low
[7] = S. cerevisiae deletion strains, locus YDL185W, strain tfp1, active compounds read low
[8] = S. cerevisiae deletion strains, locus YDL192W, strain arf1, active compounds read low
[9] = S. cerevisiae deletion strains, locus YDR101C, strain arx1, active compounds read low
[10] = S. cerevisiae deletion strains, locus YDR162C, strain NBP2, active compounds read low
[11] = S. cerevisiae deletion strains, locus YDR318W, strain mcm21, active compounds read low
[12] = S. cerevisiae deletion strains, locus YDR388W, active compounds read low
[13] = S. cerevisiae deletion strains, locus YDR502C, strain sam2, active compounds read low
[14] = S. cerevisiae deletion strains, locus YEL061C, strain CIN8, active compounds read low
[15] = S. cerevisiae deletion strains, locus YER110C, active compounds read low
[16] = S. cerevisiae deletion strains, locus YER167W, strain BCK2, active compounds read low
[17] = S. cerevisiae deletion strains, locus YGL078C, strain dbp3, active compounds read low
[18] = S. cerevisiae deletion strains, locus YGL086W, strain mad1, active compounds read low
[19] = S. cerevisiae deletion strains, locus YGL248W, strain PDE1, active compounds read low
[20] = S. cerevisiae deletion strains, locus YGR135W, strain pre9, active compounds read low
[21] = S. cerevisiae deletion strains, locus YGR252W, strain gcn5, active compounds read low
[22] = S. cerevisiae deletion strains, locus YHR079C, strain IRE1 (second series), active compounds read low
[23] = S. cerevisiae deletion strains, locus YHR094C, strain hxt1, active compounds read low
[24] = S. cerevisiae deletion strains, locus YHR129C, strain ARP1, active compounds read low
[25] = S. cerevisiae deletion strains, locus YHR200W, strain rpn10, active compounds read low
[26] = S. cerevisiae deletion strains, locus YIL066C, strain RNR3, active compounds read low
[27] = S. cerevisiae deletion strains, locus YIL073C, strain SPO22, active compounds read low
[28] = S. cerevisiae deletion strains, locus YIL125W, strain kgd1, active compounds read low
[29] = S. cerevisiae deletion strains, locus YIR030C, strain dcg1, active compounds read low
[30] = S. cerevisiae deletion strains, locus YJL095W, strain BCK1, active compounds read low
[31] = S. cerevisiae deletion strains, locus YJL134W, strain LCB3, active compounds read low
[32] = S. cerevisiae deletion strains, locus YJL168C, strain set2, active compounds read low
[33] = S. cerevisiae deletion strains, locus YJL187C, strain SWE1 (second series), active compounds read low
[34] = S. cerevisiae deletion strains, locus YJR043C, strain POL32, active compounds read low
[35] = S. cerevisiae deletion strains, locus YKL009W, strain mrt4, active compounds read low
[36] = S. cerevisiae deletion strains, locus YKL068W, active compounds read low
[37] = S. cerevisiae deletion strains, locus YKL085W, strain MDH1 (second series), active compounds read low
[38] = S. cerevisiae deletion strains, locus YKL085W, strain MDH1, active compounds read low
[39] = S. cerevisiae deletion strains, locus YKL190W, strain CNB1, active compounds read low
[40] = S. cerevisiae deletion strains, locus YKR001C, strain vps1, active compounds read low
[41] = S. cerevisiae deletion strains, locus YLR039C, strain RIC1, active compounds read low
[42] = S. cerevisiae deletion strains, locus YLR058C, strain SHM2, active compounds read low
[43] = S. cerevisiae deletion strains, locus YLR102C, strain apc9, active compounds read low
[44] = S. cerevisiae deletion strains, locus YLR262C, strain YPT6, active compounds read low
[45] = S. cerevisiae deletion strains, locus YLR268W, strain sec22, active compounds read low
[46] = S. cerevisiae deletion strains, locus YLR330W, strain CHS5, active compounds read low
[47] = S. cerevisiae deletion strains, locus YLR371W, strain rom2, active compounds read low
[48] = S. cerevisiae deletion strains, locus YLR418C, strain cdc73, active compounds read low
[49] = S. cerevisiae deletion strains, locus YML016C, strain PPZ1, active compounds read low
[50] = S. cerevisiae deletion strains, locus YML032C, strain rad52, active compounds read low
[51] = S. cerevisiae deletion strains, locus YML124C, strain tub3, active compounds read low
[52] = S. cerevisiae deletion strains, locus YMR078C, strain ctf18, active compounds read low
[53] = S. cerevisiae deletion strains, locus YMR223W, strain ubp8, active compounds read low
[54] = S. cerevisiae deletion strains, locus YMR263W, strain SAP30, active compounds read low
[55] = S. cerevisiae deletion strains, locus YMR307W, strain GAS1, active compounds read low
[56] = S. cerevisiae deletion strains, locus YNL067W, strain RPL9B, active compounds read low
[57] = S. cerevisiae deletion strains, locus YNL128W, strain TEP1, active compounds read low
[58] = S. cerevisiae deletion strains, locus YNL153C, strain GIM3, active compounds read low
[59] = S. cerevisiae deletion strains, locus YNL233W, strain BNI4, active compounds read low
[60] = S. cerevisiae deletion strains, locus YNL250W, strain rad50, active compounds read low
[61] = S. cerevisiae deletion strains, locus YNL271C, strain bni1, active compounds read low
[62] = S. cerevisiae deletion strains, locus YNL298W, strain CLA4, active compounds read low
[63] = S. cerevisiae deletion strains, locus YNL307C, strain MCK1, active compounds read low
[64] = S. cerevisiae deletion strains, locus YNR052C, strain pop2, active compounds read low
[65] = S. cerevisiae deletion strains, locus YOL012C, strain htz1
[66] = S. cerevisiae deletion strains, locus YOL147C, strain pex11, active compounds read low
[67] = S. cerevisiae deletion strains, locus YOR061W, strain CKA2, active compounds read low
[68] = S. cerevisiae deletion strains, locus YOR069W, strain VPS5, active compounds read low
[69] = S. cerevisiae deletion strains, locus YOR136W, strain idh2, active compounds read low
[70] = S. cerevisiae deletion strains, locus YOR144C, strain elg1, active compounds read low
[71] = S. cerevisiae deletion strains, locus YOR184W, strain ser1, active compounds read low
[72] = S. cerevisiae deletion strains, locus YOR316C, strain cot1, active compounds read low
[73] = S. cerevisiae deletion strains, locus YPR119W, strain clb2, active compounds read low
[74] = S. cerevisiae deletion strains, locus YPR141C, strain kar3, active compounds read low
[75] = S. cerevisiae deletion strains, locus YPR163C, strain tif3, active compounds read low
[76] = S. cerevisiae deletion strains, locus YPR167C, strain met16, active compounds read low
[77] = S. cerevisiae deletion strains, strain wtn01, active compounds read low
[78] = S. cerevisiae strains, strain wild type, active compounds read low

Measured: normalized growth

COc1cc(C)c2c(=O)c3c(O)cc(OC)cc3oc2c1
inactive: S. cerevisiae deletion strains, locus YAL013W, strain DEP1, active compounds read low 1.01 | [1] 0.968 | [2] 1.02 | [3] 0.991 | [4] 1.01 | [5] 1.02 | [6] 1.02 | S. cerevisiae deletion strains, locus YDL134C, strain PPH21, active compounds read low 1.01 | [7] 0.991 | [8] 0.986 | [9] 0.981 | S. cerevisiae deletion strains, locus YDR150W, strain NUM1, active compounds read low 1.02 | [10] 1.02 | [11] 0.986 | [12] 0.981 | [13] 0.982 | [14] 1.01 | [15] 0.977 | S. cerevisiae deletion strains, locus YER155C, strain BEM2, active compounds read low 1 | [16] 1.01 | [17] 0.976 | [18] 0.982 | [19] 1.02 | S. cerevisiae deletion strains, locus YGR078C, strain PAC10, active compounds read low 1 | [20] 0.977 | S. cerevisiae deletion strains, locus YGR229C, strain SMI1, active compounds read low 0.996 | [21] 0.929 | S. cerevisiae deletion strains, locus YHR030C, strain SLT2, active compounds read low 1.01 | [22] 0.977 | [23] 0.991 | [24] 1.01 | [25] 0.975 | [26] 1.01 | [27] 0.967 | [28] 0.984 | [29] 0.994 | [30] 0.995 | [31] 1.01 | [32] 0.982 | [33] 1.02 | [34] 0.999 | S. cerevisiae deletion strains, locus YJR075W, strain HOC1, active compounds read low 1.01 | [35] 0.984 | [36] 0.993 | [37] 1.03 | [38] 1.03 | [39] 1.01 | [40] 0.982 | [41] 1.04 | [42] 1.02 | [43] 0.982 | [44] 1.04 | [45] 0.987 | [46] 1.02 | S. cerevisiae deletion strains, locus YLR342W, strain FKS1 (second series), active compounds read low 0.996 | [47] 0.984 | [48] 0.981 | [49] 1.02 | [50] 0.978 | [51] 0.985 | [52] 0.993 | [53] 0.98 | [54] 1.01 | [55] 0.976 | [56] 1.01 | [57] 1.01 | [58] 1.01 | [59] 1.01 | [60] 0.992 | [61] 0.98 | [62] 0.976 | [63] 0.981 | S. cerevisiae deletion strains, locus YNL322C, strain KRE1, active compounds read low 1.01 | [64] 0.978 | S. cerevisiae deletion strains, locus YOL006C, strain TOP1, active compounds read low 1.05 | [65] 1.37 | [66] 0.985 | [67] 1.02 | [68] 1.01 | [69] 0.979 | [70] 0.99 | [71] 0.969 | [72] 0.982 | S. cerevisiae deletion strains, locus YPL055C, strain LGE1, active compounds read low 1.01 | S. cerevisiae deletion strains, locus YPL241C, strain CIN2, active compounds read low 0.99 | [73] 0.98 | [74] 1 | [75] 0.988 | [76] 0.985 | [77] 0.986 | [78] 1.01

COc1cc(C)c2c(=O)c3c(O)cc(O)cc3oc2c1
active: [8] 0.891 | [11] 0.906 | [13] 0.92 | [18] 0.904 | [21] 0.764 | [22] 0.925 | [25] 0.904 | [40] 0.871 | [48] 0.815 | [50] 0.829 | [53] 0.884 | [59] 0.86 | [60] 0.889 | [63] 0.868 | [66] 0.923 | [75] 0.896 | [76] 0.883
inactive: [1] 0.936 | [2] 0.975 | [3] 0.95 | [4] 0.994 | [5] 0.95 | [6] 0.974 | [7] 0.955 | [9] 0.943 | [10] 0.967 | [12] 0.941 | [14] 1.02 | [15] 0.948 | [16] 0.983 | [17] 0.946 | [19] 0.934 | [20] 0.93 | [23] 0.961 | [24] 0.995 | [26] 0.986 | [27] 0.923 | [28] 0.957 | [29] 0.953 | [30] 0.829 | [31] 0.981 | [32] 0.975 | [33] 0.953 | [34] 0.979 | [35] 0.911 | [36] 0.971 | [37] 0.952 | [38] 0.952 | [39] 1 | [41] 0.865 | [42] 0.941 | [43] 0.969 | [44] 0.846 | [45] 0.941 | [46] 0.973 | [47] 0.936 | [49] 0.974 | [51] 0.967 | [52] 0.954 | [54] 0.979 | [55] 0.752 | [56] 0.992 | [57] 0.985 | [58] 0.989 | [61] 0.953 | [62] 0.962 | [64] 0.933 | [65] 0.866 | [67] 0.982 | [68] 0.997 | [69] 0.925 | [70] 0.954 | [71] 0.918 | [72] 0.96 | [73] 0.956 | [74] 0.958 | [77] 0.919 | [78] 0.932
